According to PubChem BioAssay (Tox21):
Records with an inconclusive call do not appear. Entries that show only a call come without a potency. The source made the active and inactive calls. The call rests on the fitted dose curve.

molecular target: Thyrotropin receptor (Homo sapiens) (UniProt P16473); assay: qHTS assay to identify small molecule agonists of the thyroid stimulating hormone receptor (TSHR) signaling pathway (AID 1224843); settings: TSHR-HEK293 cells, cAMP HTRF, agonist mode, 30 min; series mostly up to 92.4 µM; further: nearly all actives have a fitted effect of over 45% in size
Sequence (P16473 whole entry, looked up): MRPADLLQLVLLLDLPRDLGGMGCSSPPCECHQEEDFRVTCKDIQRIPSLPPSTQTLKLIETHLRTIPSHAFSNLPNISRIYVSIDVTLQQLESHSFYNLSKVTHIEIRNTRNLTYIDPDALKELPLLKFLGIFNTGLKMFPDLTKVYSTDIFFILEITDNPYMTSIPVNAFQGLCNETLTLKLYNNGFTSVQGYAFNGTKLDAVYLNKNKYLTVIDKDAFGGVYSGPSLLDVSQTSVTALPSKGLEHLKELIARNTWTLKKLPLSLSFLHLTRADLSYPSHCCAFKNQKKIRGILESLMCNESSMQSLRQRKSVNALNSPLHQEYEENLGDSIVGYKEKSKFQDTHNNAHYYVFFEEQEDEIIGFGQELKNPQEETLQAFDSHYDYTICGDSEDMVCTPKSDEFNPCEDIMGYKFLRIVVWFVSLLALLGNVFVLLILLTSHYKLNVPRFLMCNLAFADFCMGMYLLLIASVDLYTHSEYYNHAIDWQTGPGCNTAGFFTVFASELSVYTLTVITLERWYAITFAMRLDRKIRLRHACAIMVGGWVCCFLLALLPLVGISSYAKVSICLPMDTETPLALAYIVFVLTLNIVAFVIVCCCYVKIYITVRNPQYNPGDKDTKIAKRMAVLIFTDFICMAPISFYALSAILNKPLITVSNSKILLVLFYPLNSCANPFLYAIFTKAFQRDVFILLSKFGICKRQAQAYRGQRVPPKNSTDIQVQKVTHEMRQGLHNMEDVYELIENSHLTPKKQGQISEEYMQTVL
In short: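 Steps: seed 800 TSHR-HEK293 cells per well; add test compound and hold 30 min at ambient temperature; dispense cAMP-d2 then anti-cAMP cryptate; incubate 1 h at ambient; measure fluorescence intensity.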

Compound	Potency
Nc1cccc(C(F)(F)F)c1	inactive
CO[Si](CCCNCCN)(OC)OC	inactive
C=C(C)CC(C)(C)C	inactive
CC(=O)OC[C@H]1O[C@@](COC(C)=O)(O[C@H]2O[C@H](COC(C)=O)[C@@H](OC(C)=O)[C@H](OC(C)=O)[C@H]2OC(C)=O)[C@@H](OC(C)=O)[C@@H]1OC(C)=O	inactive
Cc1cc(C)c(O)c(C)c1	inactive
NC1CCCCC1N (stereo unspecified)	inactive
OCCOCCOCCOCCOCCO	inactive
NC(=O)NC(N)=O	inactive
OC[C@H]1O[C@@H](Oc2ccc(O)cc2)[C@H](O)[C@@H](O)[C@@H]1O	inactive
Oc1ccc(Cc2ccccc2O)cc1	inactive
CN=C(NC#N)NCCSCc1nc[nH]c1C	inactive
Brc1ccc(Oc2ccc(Br)cc2)cc1	inactive
CCCCCNCCCCC	inactive
CN1Cc2c(N)cccc2C(c2ccccc2)C1 (stereo unspecified)	inactive
CC/C(C)=N/O	inactive
CCCOC(=O)NCCCN(C)C	inactive

Compound	Potency
C[Si](C)(C)N[Si](C)(C)C	inactive
Nc1nc(N)c2nc(-c3ccccc3)c(N)nc2n1	inactive
CCCCCCCCO	inactive
N#CCC(=O)O	inactive
OCC(O)CS (stereo unspecified)	inactive
O=[N+]([O-])c1ccccc1C(F)(F)F	inactive
CC(C=O)Cc1ccc(C(C)(C)C)cc1 (stereo unspecified)	inactive
CC1=CC(=O)CC(C)(C)C1	inactive
Cc1ccncc1	inactive
CC(CN1c2ccccc2Sc2ccccc21)N(C)C (stereo unspecified)	inactive
CCCCCCCCC(=O)O	inactive
Cc1cc(CC(=O)O)n(C)c1C(=O)c1ccc(Cl)cc1	inactive
Cc1ccc(C)c(S(=O)(=O)O)c1	inactive
C=C(CC(=O)O)C(=O)O	inactive
O=c1n(CCCN2CCN(c3cccc(Cl)c3)CC2)nc2ccccn12	inactive
